Bioassay records deposited in PubChem by National Center for Advancing Translational Sciences (NCATS).
Shown are actives, neighbours in structure and some others; about 2.4% of the full set was active somewhere.
Pol kappa inh: inhibitors of human DNA polymerase kappa; Potency, µM (highest dose often 107 µM), inactives show at the top dose activity, negative = inhibition, hits mostly inhibitors; AID 588579; Q9UBT6; hit rate 0.53% among 400,000; purified Pol kappa, fluorescent DNA synthesis assay, 10 min; note: % is set by controls: 0 for no effect and ±100 for the full control effect
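10 nM Pol kappa was preincubated with compounds for 15 min at room temperature. Reaction started with 50 nM (final) substrate. Fluorescence read kinetically at 0 and 10 min.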
GLS inhibitor: blocks human kidney-isoform glutaminase activity | O94925 | GLS enzymatic activity, qHTS titration | Potency, µM (doses to about 45.5 µM), for inactives: at the highest dose activity change, negative = inhibition, actives largely listed as inhibitors | hit rate 0.21% among 410,000; note: % is set by controls: 0 for no effect and ±100 for the full control effect
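Coupled fluorescence readout: glutamate oxidase/HRP/Amplex Red detect glutamate formed by hKGA from L-glutamine (1 mM solution added). Buffer 45 mM KH2PO4 pH 8.2, 0.02% Tween-20; reads at t0 and 30 min RT.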
Pol eta inh: DNA polymerase eta (human) inhibition; AID 588591; Potency, µM (series often up to 114 µM), for the others: top-dose activity change, negative = inhibition, most hits filed as inhibitors; hit rate 1.2% among 390,000; recombinant Pol eta, fluorescent DNA replication assay; Q9Y253; note: % is set by controls: 0 for no effect and ±100 for the full control effect
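Fluorescent replication assay: 50 nM final substrate added after a 15 min room-temperature compound preincubation with 10 nM enzyme. Signal taken at 0 min and again at 10 min.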
POLB inh: inhibitors of human DNA polymerase beta | P06746 | Pol beta primer extension/strand displacement, fluorescence kinetic | Potency, µM (top dose mostly 114 µM), for the others: at the top dose activity change, negative = inhibition, hits mostly inhibitors | hit rate 1.3% among 340,000; note: % is set by controls: 0 for no effect and ±100 for the full control effect
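Curves were derived by four-parameter Hill fits of normalized qHTS data. The kinetic fluorescent primer-extension read was taken at 0 and 10 min after 50 nM substrate, following a 15 min room-temperature preincubation of 10 nM enzyme with compounds.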
APEX1 inh: inhibitors of human APE1 endonuclease; recombinant APE1, TAMRA/BHQ-2 abasic DNA cleavage fluorescence; Potency, µM (top dose mostly 65.8 µM), for the others: top-dose activity change, negative = inhibition, usual class: inhibitors; hit rate 0.35% among 350,000;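 note: plate controls were vehicle for no effect and reference inhibitor for full effect; nearly all actives have a fitted effect of over 55% in size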
Target sequence (P27695 whole entry, looked up): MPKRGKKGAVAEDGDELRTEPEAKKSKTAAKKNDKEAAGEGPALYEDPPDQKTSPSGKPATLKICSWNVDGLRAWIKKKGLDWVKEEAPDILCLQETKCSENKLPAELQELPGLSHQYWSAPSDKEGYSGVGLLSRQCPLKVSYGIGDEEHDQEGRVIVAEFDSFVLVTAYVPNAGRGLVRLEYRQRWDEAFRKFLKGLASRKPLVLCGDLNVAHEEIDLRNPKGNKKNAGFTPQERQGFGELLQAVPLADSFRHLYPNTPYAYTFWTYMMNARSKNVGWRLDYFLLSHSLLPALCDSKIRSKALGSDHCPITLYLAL
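Activity was derived from the fluorescence gain between first and third kinetic reads (60 s intervals, ex 525/em 598 nm) after 50 nM THF-abasic TAMRA/BHQ-2 duplex was added to 0.75 nM APE1 preincubated 15 min with compound.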
Pol iota inh: blocks human DNA polymerase iota activity. Q9UNA4. Pol iota fluorescent replication assay, 10 min. Potency, µM (titrated, usually from 115 µM), without a hit: at the top dose activity, negative = inhibition, most hits filed as inhibitors. hit rate 1% among 390,000
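Pol iota at 10 nM preincubated 15 min with compounds at room temperature; reaction started with fluorescent substrate, 50 nM final. Fluorescence read kinetically at 0 and 10 min; buffer-only wells as negative control.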
* hit, by the source's call; ? = inconclusive; . = not tested or not shown; ! = not active in a repeat; [ ] = another dose, or the depositor's remark. Calls come from the whole dose curve; as a rule, active = well fitted curve in the direction sought with a large enough effect; inconclusive = small, poorly fitted or top-dose-only effect, or another doubt; inactive = no such curve, though single readings can be large; an effect the other way counts as inactive or inconclusive. Potency is the fitted concentration of half-maximal effect.

SMILES | Pol kappa inh | GLS inhibitor | Pol eta inh | POLB inh | APEX1 inh | Pol iota inh
Oc1ccccc1Oc1ncc(Br)c(N2CCOCC2)n1 | 6.1% | 13.6% | -10.4% | 16.6% | -3.2% | 10.2%
C[C@@](N)(Cc1ccc(O)c(O)c1)C(=O)O | 3.55µM*! | . | . | . | 1.41µM*! | .
Cc1cccc(OCC(=O)N(Cc2ccccc2)c2ccccn2)c1 | -6.5% | -2.2% | -11.5% | 11.0% | . | 17.5%
Cc1ccc(NC(=O)CC2SC(=O)N(c3ccccc3)C2=O)cc1 (stereo unspecified) | -1.9% | 11.2µM* | -11.7% | 31.2% | -0.4% | 48.9%
[O-][n+]1cccc2c(Br)cc(Br)c(O)c21 | -24.7% | -1.9% | -21.0% | 1.8% | -3.7% | 36.3%
COc1ccccc1-c1nn2c(-c3ccccc3Cl)nnc2s1 | . | . | . | -7.7% | -2.9% | .
O=C(NC(=S)Nc1ccc(NC(=O)c2ccco2)cc1)c1ccccc1 | 11.3% | 13.8% | -0.2% | 45.0% | 14.6% | 89.1µM*
CCCCn1c(NS(=O)(=O)c2ccc(C)cc2)c(S(=O)(=O)c2ccccc2)c2nc3ccccc3nc21 | -21.8% | 0.8% | -29.5% | -27.2%[57.1 µM] | -6.0% | 10µM*
Oc1cccc(C=NCc2ccccc2)c1O | 14.1µM* | 60.9% | ? | 3.55µM* | ? | 7.94µM*
CCN(c1ccccc1C)S(=O)(=O)c1nnc(NC(=O)c2ccco2)s1 | ? | 8.2% | 50.1µM* | ? | 16.1% | ?
O=C(C1CCCN(S(=O)(=O)c2cccc3nsnc23)C1)N1CCN(c2cccc(Cl)c2)CC1 (stereo unspecified) | -5.3% | -11.6% | -7.3% | 23.3% | . | 1.1%
Cc1cc(C)c2oc(-c3ccc(C)c(NC(=S)NC(=O)c4cccs4)c3)nc2c1 | -19.5% | 0.0% | 3.6% | 25.0% | -0.6% | -10.2%
O=C1/C(=C\c2ccco2)CCC/C1=C\c1ccco1 | 8.91µM* | 3.3% | ? | 7.08µM* | ? | 2.82µM*
NC(=O)[C@@H]1CCNc2c(I)cc([N+](=O)[O-])cc2C(=O)N[C@@H](CCC(=O)O)C(=O)N[C@@H](CO)C(=O)N1 | ? | -10.1% | 22.4µM* | -7.0% | 2.9% | ?
COc1ccc(NC(=O)CN(C)C(=O)CCC(=O)c2ccc(C)cc2)cc1 | -2.8% | -7.3% | -12.9% | . | 31.2% | -3.3%
O=C1/C(=C/c2ccco2)SC(=S)N1C1CCS(=O)(=O)C1 (stereo unspecified) | ? | -0.7% | -8.3% | 12.6µM* | -0.4% | ?
Clc1ccc(-c2nnc(N3CCOCC3)o2)cc1 | 0.1% | 0.6% | -3.8% | 0.0% | -2.1% | 50.7%
CC(C)NC(=O)CC(=O)N/N=C/c1ccc(F)cc1 | -10.3% | -4.7% | -13.7% | ? | 3.7% | -1.5%
COc1cnn(-c2ccccc2)c(=O)c1OC | -0.6% | 1.4% | -8.2% | 2.7% | -0.1% | -14.3%[58.9 µM]
CCOCCCN(Cc1ccco1)S(=O)(=O)c1cc2c(cc1C)NC(=O)CO2 | -12.0%[60.1 µM] | -15.6% | 0.7% | -3.8% | . | -0.9%
COc1ccc(-c2sc3ccc(OC)cc3c2-c2ccc(O)cc2)cc1 | -15.3% | 6.9% | -6.8% | . | -0.7% | -5.0%
CCC(CC)C(=O)N1CCN(c2ccccc2)CC1 | 10.7% | -25.6% | -23.0% | 28.1% | 5.1% | 108.6%
O=C(/C=C/c1ccco1)NC(=S)Nc1ccccn1 | -24.5% | 4.9% | 4.0% | 39.8µM* | -7.7% | -6.0%
Cc1cccc(C(=O)OCC(=O)c2ccc3c(c2)OCO3)c1O | -10.4% | 5.0% | -8.5% | 4.5% | 14.8% | 13.3%
CCN(CC)C(=O)CSc1nc(-c2ccc(C)cc2)nc2c1Cc1c(CO)cnc(C)c1O2 | -8.6% | -2.8% | -2.5% | 23.6% | . | -4.1%
SMILES | Pol kappa inh | GLS inhibitor | Pol eta inh | POLB inh | APEX1 inh | Pol iota inh
Cc1cccc(N2CCC(N3CCN(C4CCCCC4)C(CCO)C3)CC2)c1C (stereo unspecified) | -1.2% | 39.3% | -1.8% | 39.8µM* | 22.4µM* | 49.0%
COC(=O)c1cc(Br)c(=O)n(Cc2ccc(OC)c(OC)c2)c1 | -17.9% | 2.9% | 2.1% | 6.4% | -3.5% | 2.7%
COC(=O)Cc1c(C)c2ccc(OCC(=O)N(C)C)cc2oc1=O | -4.7% | -24.4% | -7.8% | 22.8% | 1.9% | -8.3%
COc1ccc2cc(C(=O)NCc3ccco3)c(=Nc3ccc(C(=O)O)cc3)oc2c1 | -4.7% | -15.6% | 89.1µM* | 20.0% | -5.6% | -10.1%
O=C(COC(=O)c1ccccc1O)NCCc1c[nH]c2ccccc12 | -16.5% | 26.8% | -28.2% | . | 36.1% | ?
CCCCOC(=O)C1=C(C)NC(=O)NC1c1ccc([N+](=O)[O-])s1 (stereo unspecified) | ? | 7.1% | -27.5% | 0.4% | -2.2% | 89.1µM*
COc1ccc(/C=C/C(=O)O)cc1S(=O)(=O)N1CCc2ccccc21 | -15.8% | 18.2% | ? | ? | -3.2% | ?
CCc1ccc([C@@H]2CC=C(C(=O)O)[C@H](c3ccc(C(C)(C)C)cc3)N2S(=O)(=O)c2ccc(C)cc2)cc1 | -29.8% | 30.6% | 31.6µM* | . | 3.3% | 25.7%
COc1ccc(S(=O)(=O)c2c(C)c(NS(=O)(=O)c3ccccc3)cc(C)c2O)cc1 | -11.9% | 3.16µM*! | -15.0% | ? | 19.7% | 91.4%
COc1ccc(N(C(=O)CSCC(=O)Nc2cc(C)on2)C(C(=O)NC2CCCCC2)c2ccc(O)c(O)c2)cc1 (stereo unspecified) | -28.3% | 15.8% | -1.4% | -12.2% | 0.9% | -3.0%
COc1cccc(OC)c1C(=O)Nc1ccc(NC(=O)c2ccco2)cc1 | -15.5% | 5.0% | -6.4% | -0.4% | 0.4% | 6.8%
Nc1c(Cl)cc(C2=NCCn3nc4cc(C(F)(F)F)ccc4c32)cc1Cl | -0.4% | -4.1% | -14.4% | . | -13.8% | 18.5%
O=C(OCC(=O)N1CCN(c2ccccc2)CC1)c1ccc2ncsc2c1 | -39.7% | 17.2% | ? | 89.1µM* | 11.0% | ?
